IDE exosite FP = displaces the probe from the exo-site of human IDE. purified IDE, FL-6b probe fluorescence polarization; active compounds read low. P14735. 17,000 tested, 6.3% active. z-score at 20 µM;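 active = z-score of -3 or lower, meaning strong loss of probe binding signal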;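 also: His-tagged human IDE residues 42-1019 made in E. coli with 30 nM FL-6b probe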
Numbers without * were called inactive; ! = not active in a repeat. Shown is part of a subset that was picked to be rich in hits.

SMILES	IDE exosite FP
O=C(C1CCCCC1)N1CC(=O)N2[C@H](CO)[C@H](c3ccc(C#Cc4cccc(F)c4)cc3)[C@@H]2C1	0.66
COc1cc(CN2CC3(CN(C(=O)Nc4c(C)noc4C)C3)c3c([nH]c4cc(OC)ccc34)[C@H]2CO)cc(OC)c1	0.21
CN(C)C(=O)c1ccc(-c2ccc([C@H]3[C@H]4CN(C(=O)C5CC5)CCCCN4[C@H]3CO)cc2)cc1	2.2
COc1ccccc1-c1ccc([C@H]2[C@@H](C#N)N(C(=O)C3CC3)[C@H]2CO)cc1	-5.3*
COc1ccccc1S(=O)(=O)N1C[C@@H]2N[C@H](C1)C2c1ccc(-c2ccc(F)cc2)cc1 (stereo partly drawn)	3
CCc1nc(N2[C@@H](C#N)[C@@H](c3ccccc3-c3ccc(F)cc3)[C@@H]2CO)sc1C	0.064
CNC[C@@H]1OCc2ccccc2-c2ccccc2C(=O)N([C@@H](C)CO)C[C@H]1C	1.1
COc1cccc(-c2ccc([C@H]3[C@H](C#N)N(C(=O)c4ccccn4)[C@H]3CO)cc2)c1	-2.9
O=C(Cc1ccccc1)N1CC(=O)N2[C@@H](CO)[C@@H](c3ccc(C#Cc4ccccc4)cc3)[C@@H]2C1	0.82
Cc1ccc(-c2ccc([C@H]3[C@@H](CO)N4CCCCN(C)C[C@H]34)cc2)cc1	-0.55
COCC(=O)N1CC(=O)N2[C@H](C1)[C@H](c1ccc(C#CC3CCCC3)cc1)[C@@H]2CO	0.5
CCCNC(=O)N1CC2(C1)CN(Cc1ccc(F)cc1)[C@H](CO)c1[nH]c3cc(OC)ccc3c12	0.53
O=C(c1cnccn1)N1CC(=O)N2[C@H](CO)[C@@H](c3ccc(-c4ccccc4)cc3)[C@@H]2C1	-3
CCCNC(=O)[C@H]1[C@H](CO)[C@H]2Cn3c(ccc(C4=CCCCC4)c3=O)[C@H]2N1Cc1ccccc1F	0.9
O=C(c1cccnc1)N1CC(=O)N2[C@@H](CO)[C@H](c3ccc(-c4ccc(F)cc4)cc3)[C@@H]2C1	2.7
CS(=O)(=O)N1CCCCN2[C@H](CO)[C@H](c3ccc(Br)cc3)[C@H]2C1	2.4
N#Cc1ccc(-c2ccc([C@@H]3[C@H](CO)N4C(=O)CN(C(=O)C5CC5)C[C@@H]34)cc2)cc1	-0.45
CN(C)C(=O)c1ccc(-c2ccc(C3[C@@H]4CN(C(=O)c5cnccn5)C[C@H]3N4)cc2)cc1 (stereo partly drawn)	2.2
COc1cccc(S(=O)(=O)N2CCCCN3[C@H](CO)[C@H](c4ccc(-c5cccnc5)cc4)[C@H]3C2)c1	1.1
COc1ccc(S(=O)(=O)N2[C@@H]3CNC[C@H]2C3c2ccc(-c3cccc(OC)c3)cc2)cc1 (stereo partly drawn)	3.4
N#C[C@@H]1[C@@H](c2ccccc2)[C@@H](CO)N1C(=O)c1cccnc1	6.3
CCCC#Cc1ccc([C@H]2[C@@H](CO)N(C(C)=O)[C@H]2CNC(=O)C2CCC2)cc1	2.4
O=C(Nc1ccccc1F)N1CC(=O)N2[C@@H](CO)[C@@H](c3ccc(C#Cc4ccccc4)cc3)[C@@H]2C1	-5.8*
COc1ccccc1-c1ccc([C@@H]2[C@@H](C#N)N(C(=O)C3CCCCC3)[C@@H]2CO)cc1	-14*
COc1ccccc1CNC(=O)C[C@@H]1CC[C@H]2[C@H](COc3ccc(NC(C)=O)cc3C(=O)N2C)O1	-2
SMILES	IDE exosite FP
COc1ccccc1C#Cc1ccc([C@@H]2[C@H](C#N)N(C(=O)C3CC3)[C@H]2CO)cc1	-9.3*
Cc1cccc(-c2ccc([C@H]3[C@@H](CO)N4CCCCN(S(=O)(=O)c5cn(C)cn5)C[C@H]34)cc2)c1	-11*
C[C@H](NC(=O)C[C@H]1CC[C@@H]2[C@H](COC[C@@H](O)CN2Cc2ccc(C(F)(F)F)cc2)O1)c1ccccc1	1.1
CS(=O)(=O)N1CC(=O)N2[C@H](CO)[C@H](c3ccc(Br)cc3)[C@@H]2C1	-0.52
COc1ccc(C#Cc2ccc([C@@H]3[C@@H](CO)N4C(=O)CN(C(C)=O)C[C@@H]34)cc2)cc1	3.9
CO[C@@H]1CN(C)C(=O)c2ccc(NC(=O)NC(C)C)cc2OC[C@H](C)N(Cc2ccc(-c3ccccn3)cc2)C[C@@H]1C	0.24
Cc1ccccc1-c1ccc([C@@H]2[C@@H](CO)N3C(=O)CN(C(=O)Nc4ccc(F)cc4)C[C@@H]23)cc1	-11*
CCc1cnc(N2[C@H](C#N)[C@H](c3ccc(C#Cc4ccccc4F)cc3)[C@@H]2CO)s1	0.12
Cc1ccccc1-c1ccc([C@H]2[C@H]3CN(C(=O)c4ccc(F)cc4)CC(=O)N3[C@H]2CO)cc1	-4.3*
COc1ccccc1NC(=O)N1CCCCN2[C@@H](CO)[C@@H](c3ccc(-c4cccc(F)c4)cc3)[C@@H]2C1	-1.7
O=C(c1cccnc1)N1CC(=O)N2[C@@H](CO)[C@H](c3ccc(C#CCC4CCCC4)cc3)[C@@H]2C1	2
CCC(=O)N1CC(=O)N2[C@H](C1)[C@@H](c1ccc(C#CC3CCCC3)cc1)[C@@H]2CO	1.2
COc1ccc(-c2ccc([C@H]3[C@@H](CO)N4CCCCN(C(=O)NC(C)C)C[C@@H]34)cc2)cc1	-6.3*
O=C(Cc1ccccc1)N1C[C@@H]2[C@H](c3ccccc31)[C@H](CO)N2S(=O)(=O)c1ccccc1	3.3
COc1ccc(-c2ccc([C@@H]3[C@H](CO)N4CCCCN(C(=O)NC(C)C)C[C@@H]34)cc2)cc1	-5.6*
COc1cccc(-c2ccc([C@@H]3[C@@H](CO)N4C(=O)CN(C(=O)C5CCC5)C[C@H]34)cc2)c1	-4.3*
COc1ccccc1S(=O)(=O)N1[C@@H]2CNC[C@H]1C2c1ccc(/C=C/c2ccccc2)cc1 (stereo partly drawn)	-5.2*!
CC(C)C#Cc1ccc([C@H]2[C@H](C#N)N(C(=O)C3CC3)[C@H]2CO)cc1	2.7
Cc1ccc(-c2ccc([C@@H]3[C@H](CO)N4CCCCN(Cc5cncnc5)C[C@@H]34)cc2)cc1	0.21
C[C@@H]1CN([C@H](C)CO)C(=O)CCCn2nncc2CO[C@@H]1CN(C)S(=O)(=O)c1ccc(Oc2ccccc2)nc1	-0.64
CC(=O)N1CCCCN2[C@H](C1)[C@@H](c1ccc(-c3ccc(C)cc3)cc1)[C@@H]2CO	-0.53
C/C=C/c1ccc([C@H]2[C@@H](CO)N(C(=O)NCCC)[C@@H]2CNC(=O)C2CC2)cc1	0.078
O=C(Nc1cc(F)ccc1F)N1CC(=O)N2[C@H](CO)[C@@H](c3ccc(-c4cccc(F)c4)cc3)[C@@H]2C1	-1.9
COc1cccc(C#Cc2ccc([C@@H]3[C@@H](C#N)N(C(=O)c4ccccn4)[C@H]3CO)cc2)c1	1.5
CN1c2ccc(C3=CCCCC3)cc2[C@@H]2[C@@H](CCN2C(=O)c2ccc3c(c2)OCO3)[C@@H]1CO	0.81
SMILES	IDE exosite FP
O=C(C1CCCC1)N1CC(=O)N2[C@H](CO)[C@@H](c3ccc(-c4ccccc4F)cc3)[C@H]2C1	2.8
O=C(c1ccc(F)cc1)N1CC(=O)N2[C@@H](CO)[C@H](c3ccc(/C=C/c4ccccc4)cc3)[C@@H]2C1	-5.3*
CCCNC(=O)N1CC(=O)N2[C@H](C1)[C@H](c1ccc(-c3cccc(C)c3)cc1)[C@@H]2CO	-14*
CCS(=O)(=O)N1CC2(C1)CN(S(=O)(=O)c1ccccc1)[C@@H](CO)c1c2c2ccc(OC)cc2n1C	0.48
COc1cccc(-c2ccc([C@@H]3[C@@H](CO)N4CCCCN(CC5CC5)C[C@@H]34)cc2)c1	-2.9
Fc1cccc(-c2ccc(C3[C@@H]4CN(Cc5cncnc5)C[C@H]3N4)cc2)c1 (stereo partly drawn)	-1.1
O=C(Nc1ccccc1F)N1CC(=O)N2[C@H](C1)[C@@H](c1ccc(C#Cc3ccc(F)cc3)cc1)[C@@H]2CO	4.2
N#C[C@H]1[C@@H](c2ccccc2-c2ccc(F)cc2)[C@@H](CO)N1C(=O)Cc1cccnc1	-1.2

Bioassay records: PubChem, Broad Institute
